According to PubChem BioAssay:
Activity calls are given as the source filed them.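 Rule for the calls, unless noted: active = superoxide response below 65% of plate, a cut near 3 SD across the whole screen; inactive = the rest.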

Tests used:
[1] = reduced mouse 2C T cell binding to pMHC/ICAM-1 vesicles – MLPCN validation set, flow cytometry, LFA-1/ICAM-1 modulator project, pilot screen (AID 2523;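 active = response below a set limit, under 55% cells CD8-positive and vesicle-bound, and CD8 cells' 90th-percentile brightness under 279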;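 for vesicle binding response: mean PE anti-B7-1 fluorescence of CD8+ cells relative to row control; 100% = QL9-loaded vesicles with DMSO vehicle in the same plate row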); conditions: 2C mouse CD8+ T cells, at 7 µM, stronger effect = lower value; double positive events: measured here: CD8+/vesicle+ event percentage
[2] = molecular target: Integrin beta-1 (Homo sapiens) + Integrin alpha-4 (Homo sapiens) (UniProt P13612+P05556); experiment: alpha4beta1 integrin LIBS antibody binding reduction – U937 cells, HUTS-21 mAb, flow cytometry, validation set, VLA-4 allosteric modulator project, pilot screen (AID 2674;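 active = inhibition above 50%, about 3 SD of the validation set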;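 note: antibody binding induced by the VLA-4 ligand LDV present at three times its Kd; 0% = LDV ligand with antibody and no compound and 100% = antibody without LDV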); conditions: HUTS-21 LIBS mAb binding, at 6.7 µM, stronger effect = higher value, binding induced by LDV ligand
[3] = calorie-restriction mimetic ROS inhibitors, yeast – validation compound set, pilot screen (AID 2706);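 note: yeast exposed to compound for one week at 30 degrees C before staining; 100% = mean of all compound wells on the same plate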; conditions: S. cerevisiae aging, superoxide DHE fluorescence; at 10 µM, stronger effect = lower value
[4] = molecular target: Beta-adrenergic receptor kinase 1 (Homo sapiens) (UniProt P25098); experiment: GRK2 binders displacing RNA aptamer, biochemical, validation, human GRK2, bead flow cytometry (AID 488806;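 active = aptamer binding inhibition above 30%, about 3 SD of noise from non-fluorescent compounds; inactive = inhibition at or below 30%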); conditions: bead-bound GRK2, FAM-aptamer displacement, at 10 µM, stronger effect = higher value
[5] = molecular target: Beta-2 adrenergic receptor (Homo sapiens) (UniProt P07550); experiment: agonist-induced loss of surface beta2AR – cell-based, FAP fluorogen, flow cytometry, validation set, pilot screen (AID 504459;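 active = percent response above 42, roughly 3 SD of non-fluorescent test compounds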;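 note: agonist-driven loss of surface beta2AR via internalization measured by FAP dye flow cytometry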); conditions: Am2.2-beta2AR cells, at 10 µM, stronger effect = higher value
[6] = molecular target: AP-2 complex subunit beta (Homo sapiens) (UniProt P63010); experiment: beta-arrestin/AP2 interaction blockers – biochemical, validation set, GST-AP2 beads, flow cytometry, pilot screen (AID 504541;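 active = inhibition above 54%, about 3 SD of non-fluorescent compounds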;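 note: AP2 carries R879A mutation and is captured from E. coli lysate; bead-bound FITC arrestin peptide fluorescence measuring arrestin peptide binding to AP2; 0% = DMSO wells and 100% = excess unlabeled arrestin peptide control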); conditions: FITC arrestin peptide, at 10 µM, stronger effect = higher value, AP2 beta2 appendage fragment, R879A mutant
[7] = cytosolic pH regulators acting via V-ATPase – S. cerevisiae, pHLuorin, HTS validation (AID 504600; in the data active = response above about 15%;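 note: plate controls were DMSO for no effect and reference compound for full effect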); conditions: V-ATPase proton transport, at 10 µM, stronger effect = higher value
[8] = test system: anti-desmoglein-3 scFv antibody binding to human DSG3; experiment: blockers of pathogenic pemphigus antibody–desmoglein-3 binding – biochemical, validation compound set, bead-based, flow cytometry, pilot screen (AID 588368;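 active = binding below the plate cutoff, the plate median minus 3 SD, with a reading above zero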;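 note: signal is the median channel fluorescence of bead-bound GFP antibody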); conditions: Protein G beads, DSG3-Fc, scFv-GFP binding, at 10 µM, stronger effect = lower value
[9] = Nile Red efflux blockade in pump-expressing yeast – validation compound set, multiplex, phenotypic, pilot screen (AID 588506;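 active = efflux inhibition above 0.42, the validation set average plus 4 SD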;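 note: Nile Red retained in cells so higher fluorescence means more efflux inhibition; 0 = negative control wells and 1 = enniatin B 25 µM full block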); conditions: S. cerevisiae pump-expressing triplex, Nile Red efflux flow cytometry; at 10 µM; stronger effect = higher value; the pumps come from Candida albicans
[10] = molecular target: ATP-binding cassette sub-family B member 6 (Homo sapiens) (UniProt Q9NP58); experiment: blockers of ABCB6-driven porphyrin uptake – K562-ABCB6 cells, flow cytometry, validation set, pilot screen (AID 588550;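 active = inhibition above the screen-wide mean plus 3 SD, about 51%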;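 note: 0% = DMSO wells and 100% = benzethonium chloride 70 µM positive control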); conditions: K562-ABCB6 porphyrin accumulation, 1 h, at 10 µM, stronger effect = higher value
[11] = AML differentiation inducers, ER-HoxA9 marrow cells – cell-based, GFP/MAC1 double positive, flow cytometry, validation set, primary screen (AID 588685;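 active = differentiation response of at least 50%, scaled between solvent and reference control, from cells with both markers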;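 note: compound exposure lasts four days before antibody staining and flow analysis; 0% = DMSO wells and 100% = 5 µM fulvestrant positive control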); conditions: stronger effect = higher value, normalized: vehicle 0, fulvestrant 100

Chain of Integrin beta-1 (Homo sapiens) + Integrin alpha-4 (Homo sapiens) (P05556 whole entry, looked up): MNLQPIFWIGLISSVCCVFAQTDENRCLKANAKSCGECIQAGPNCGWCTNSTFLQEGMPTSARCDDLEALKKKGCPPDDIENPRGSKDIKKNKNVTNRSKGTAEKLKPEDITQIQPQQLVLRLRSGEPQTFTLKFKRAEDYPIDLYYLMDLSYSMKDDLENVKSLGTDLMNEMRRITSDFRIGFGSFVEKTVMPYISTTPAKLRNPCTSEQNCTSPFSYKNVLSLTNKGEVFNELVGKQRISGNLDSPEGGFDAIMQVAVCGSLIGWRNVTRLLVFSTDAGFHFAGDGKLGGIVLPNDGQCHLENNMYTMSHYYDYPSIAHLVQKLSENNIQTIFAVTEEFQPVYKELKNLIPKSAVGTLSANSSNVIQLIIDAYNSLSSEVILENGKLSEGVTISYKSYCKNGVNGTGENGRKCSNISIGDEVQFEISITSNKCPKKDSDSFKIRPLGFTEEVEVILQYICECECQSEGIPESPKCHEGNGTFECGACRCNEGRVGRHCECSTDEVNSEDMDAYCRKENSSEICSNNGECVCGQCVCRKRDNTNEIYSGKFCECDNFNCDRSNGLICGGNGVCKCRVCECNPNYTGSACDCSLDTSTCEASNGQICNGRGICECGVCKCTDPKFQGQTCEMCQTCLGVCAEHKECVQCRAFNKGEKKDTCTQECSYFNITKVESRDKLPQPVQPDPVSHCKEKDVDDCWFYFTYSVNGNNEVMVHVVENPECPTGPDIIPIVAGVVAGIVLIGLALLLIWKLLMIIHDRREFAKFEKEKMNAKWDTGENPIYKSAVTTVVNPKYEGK
Chain of Integrin beta-1 (Homo sapiens) + Integrin alpha-4 (Homo sapiens) (P13612 whole entry, looked up): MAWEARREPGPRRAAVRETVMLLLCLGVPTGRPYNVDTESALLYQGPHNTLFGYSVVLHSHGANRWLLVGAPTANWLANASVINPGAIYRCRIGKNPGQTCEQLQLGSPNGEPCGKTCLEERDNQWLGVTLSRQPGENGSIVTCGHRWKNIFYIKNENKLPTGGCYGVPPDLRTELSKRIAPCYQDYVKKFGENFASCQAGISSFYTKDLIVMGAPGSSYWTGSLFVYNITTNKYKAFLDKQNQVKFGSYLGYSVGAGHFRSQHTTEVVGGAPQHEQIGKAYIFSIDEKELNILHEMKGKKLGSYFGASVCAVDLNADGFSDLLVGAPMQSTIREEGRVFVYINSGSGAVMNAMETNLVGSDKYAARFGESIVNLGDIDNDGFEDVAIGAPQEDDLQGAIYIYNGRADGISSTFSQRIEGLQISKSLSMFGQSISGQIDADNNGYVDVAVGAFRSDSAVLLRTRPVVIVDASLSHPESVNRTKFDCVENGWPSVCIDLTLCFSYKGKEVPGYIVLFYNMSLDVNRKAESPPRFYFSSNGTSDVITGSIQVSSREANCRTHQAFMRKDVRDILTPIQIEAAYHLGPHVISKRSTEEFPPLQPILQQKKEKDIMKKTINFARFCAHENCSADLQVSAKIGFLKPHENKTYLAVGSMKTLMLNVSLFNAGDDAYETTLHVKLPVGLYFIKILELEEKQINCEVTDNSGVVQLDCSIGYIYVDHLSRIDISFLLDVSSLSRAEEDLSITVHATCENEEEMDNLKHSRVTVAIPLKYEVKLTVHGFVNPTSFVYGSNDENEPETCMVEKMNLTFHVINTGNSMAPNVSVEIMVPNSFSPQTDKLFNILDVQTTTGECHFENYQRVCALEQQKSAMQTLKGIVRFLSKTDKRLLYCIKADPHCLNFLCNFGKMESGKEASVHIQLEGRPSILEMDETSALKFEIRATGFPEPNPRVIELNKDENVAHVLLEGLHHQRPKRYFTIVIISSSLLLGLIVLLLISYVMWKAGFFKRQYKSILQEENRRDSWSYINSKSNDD
Chain of ATP-binding cassette sub-family B member 6 (Homo sapiens) (Q9NP58 whole entry, looked up): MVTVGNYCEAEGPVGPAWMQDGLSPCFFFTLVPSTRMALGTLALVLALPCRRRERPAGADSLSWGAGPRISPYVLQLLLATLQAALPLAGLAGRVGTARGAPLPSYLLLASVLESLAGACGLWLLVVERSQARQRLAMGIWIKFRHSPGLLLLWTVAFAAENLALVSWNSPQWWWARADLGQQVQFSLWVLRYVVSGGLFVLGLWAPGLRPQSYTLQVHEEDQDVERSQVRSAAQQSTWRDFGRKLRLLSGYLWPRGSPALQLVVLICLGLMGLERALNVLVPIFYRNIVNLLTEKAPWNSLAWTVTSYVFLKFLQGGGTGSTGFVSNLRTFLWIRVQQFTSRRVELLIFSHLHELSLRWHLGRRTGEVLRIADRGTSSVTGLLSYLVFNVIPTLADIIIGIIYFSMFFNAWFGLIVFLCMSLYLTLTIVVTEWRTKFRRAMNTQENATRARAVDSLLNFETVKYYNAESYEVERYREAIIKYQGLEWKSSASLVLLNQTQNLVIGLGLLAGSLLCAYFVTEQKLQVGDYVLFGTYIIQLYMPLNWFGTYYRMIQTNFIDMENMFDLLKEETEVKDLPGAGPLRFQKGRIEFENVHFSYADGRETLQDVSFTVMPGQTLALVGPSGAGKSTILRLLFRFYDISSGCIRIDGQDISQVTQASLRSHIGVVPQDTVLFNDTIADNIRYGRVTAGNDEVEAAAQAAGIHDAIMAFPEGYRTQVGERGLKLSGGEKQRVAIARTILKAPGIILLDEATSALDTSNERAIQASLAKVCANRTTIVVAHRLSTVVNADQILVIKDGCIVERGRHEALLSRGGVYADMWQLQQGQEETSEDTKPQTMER
Chain of Beta-adrenergic receptor kinase 1 (Homo sapiens) (P25098 whole entry, looked up): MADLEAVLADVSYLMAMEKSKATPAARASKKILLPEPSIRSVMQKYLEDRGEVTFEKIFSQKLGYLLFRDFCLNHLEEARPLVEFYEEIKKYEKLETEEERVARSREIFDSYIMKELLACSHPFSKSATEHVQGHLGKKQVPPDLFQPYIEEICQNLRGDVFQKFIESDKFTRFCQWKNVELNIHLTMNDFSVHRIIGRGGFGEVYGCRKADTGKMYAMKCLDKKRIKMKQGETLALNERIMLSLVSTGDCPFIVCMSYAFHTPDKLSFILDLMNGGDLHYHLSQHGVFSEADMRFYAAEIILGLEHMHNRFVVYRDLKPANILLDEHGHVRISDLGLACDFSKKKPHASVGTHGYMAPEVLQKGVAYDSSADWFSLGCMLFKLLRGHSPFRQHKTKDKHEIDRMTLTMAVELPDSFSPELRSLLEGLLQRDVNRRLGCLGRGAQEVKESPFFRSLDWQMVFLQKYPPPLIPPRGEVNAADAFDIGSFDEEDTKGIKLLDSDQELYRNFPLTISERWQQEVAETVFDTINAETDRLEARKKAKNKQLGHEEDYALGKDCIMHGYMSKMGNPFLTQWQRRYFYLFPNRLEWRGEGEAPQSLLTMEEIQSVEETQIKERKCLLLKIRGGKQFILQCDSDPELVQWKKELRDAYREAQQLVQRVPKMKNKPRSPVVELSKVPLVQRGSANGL
Chain of AP-2 complex subunit beta (Homo sapiens) (P63010 whole entry, looked up, the tested form may be a part, one chain of several): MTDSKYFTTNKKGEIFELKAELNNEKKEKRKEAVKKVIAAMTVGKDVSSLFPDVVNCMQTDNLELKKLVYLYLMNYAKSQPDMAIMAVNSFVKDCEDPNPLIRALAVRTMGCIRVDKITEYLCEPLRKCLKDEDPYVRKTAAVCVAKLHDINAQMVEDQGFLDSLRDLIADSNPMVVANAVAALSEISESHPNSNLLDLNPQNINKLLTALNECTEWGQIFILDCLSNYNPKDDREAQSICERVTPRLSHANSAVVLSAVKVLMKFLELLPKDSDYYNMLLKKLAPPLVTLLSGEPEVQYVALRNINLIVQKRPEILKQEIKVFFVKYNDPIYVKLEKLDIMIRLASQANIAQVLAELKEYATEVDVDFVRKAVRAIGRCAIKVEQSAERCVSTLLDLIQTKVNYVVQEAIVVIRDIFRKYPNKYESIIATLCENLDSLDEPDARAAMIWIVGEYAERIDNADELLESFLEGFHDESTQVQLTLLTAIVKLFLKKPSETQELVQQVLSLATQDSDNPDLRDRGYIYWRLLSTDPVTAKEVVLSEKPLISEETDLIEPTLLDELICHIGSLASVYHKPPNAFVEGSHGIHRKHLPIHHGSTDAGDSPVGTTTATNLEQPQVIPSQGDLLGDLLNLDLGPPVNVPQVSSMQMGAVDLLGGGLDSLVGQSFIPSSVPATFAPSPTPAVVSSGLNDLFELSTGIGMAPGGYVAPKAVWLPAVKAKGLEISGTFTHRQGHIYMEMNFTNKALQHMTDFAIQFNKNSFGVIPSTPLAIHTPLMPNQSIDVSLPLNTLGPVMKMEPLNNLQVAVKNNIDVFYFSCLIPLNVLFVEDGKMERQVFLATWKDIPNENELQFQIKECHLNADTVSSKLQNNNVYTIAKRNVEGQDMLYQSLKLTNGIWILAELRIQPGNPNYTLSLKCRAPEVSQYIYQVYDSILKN
Chain of Beta-2 adrenergic receptor (Homo sapiens) (P07550 whole entry, looked up): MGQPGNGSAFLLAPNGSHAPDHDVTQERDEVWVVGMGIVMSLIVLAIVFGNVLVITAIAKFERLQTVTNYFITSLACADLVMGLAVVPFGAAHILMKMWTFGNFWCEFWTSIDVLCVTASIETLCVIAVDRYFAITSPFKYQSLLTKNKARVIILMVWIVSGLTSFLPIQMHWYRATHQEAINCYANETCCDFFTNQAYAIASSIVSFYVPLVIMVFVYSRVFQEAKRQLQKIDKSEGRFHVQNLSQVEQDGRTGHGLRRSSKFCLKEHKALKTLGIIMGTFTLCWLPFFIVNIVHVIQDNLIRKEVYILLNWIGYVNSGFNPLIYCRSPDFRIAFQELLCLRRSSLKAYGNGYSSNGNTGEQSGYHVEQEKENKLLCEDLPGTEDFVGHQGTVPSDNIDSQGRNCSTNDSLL

Row | Compound | double positive events [1] [%] | vesicle binding response [1] | inhibition [2] | superoxide response (% of plate) [3] | aptamer binding inhibition [4] | response [5] | inhibition [6] | response [7] | binding (% of control) [8] | efflux inhibition (fraction of control) [9] | inhibition [10] | differentiation response [11]
1 | CC(=O)OCC(=O)[C@@]1(OC(C)=O)[C@@H](C)C[C@H]2[C@@H]3C[C@H](F)C4=CC(=O)C=C[C@]4(C)[C@@]3(F)[C@@H](O)C[C@@]21C | 61.9 | 157% (inactive) | -11.8% (inactive) | 97.6% (inactive) | -1% (inactive) | 5.99% (inactive) | 1.66% (inactive) | -2.14% (inactive) | 103% (inactive) | -0.015 (inactive) | -2% (inactive) | 4.2% (inactive)
2 | O=C(c1ccc([N+](=O)[O-])cc1)N1CCSC1c1ccccc1Cl (stereo not given) | 77.4 | 441% (inactive) | -9.98% (inactive) | 91% (inactive) | 4% (inactive) | -12.5% (inactive) | -8.18% (inactive) | -2.22% (inactive) | 101% (inactive) | -0.1 (inactive) | 5% (inactive) | 0.8% (inactive)
3 | CC(=O)N1CC23C=CC(CC2CC12CCCCCC2)O3 (stereo not given) | 61.4 | 200% (inactive) | 3.99% (inactive) | 102% (inactive) | 8% (inactive) | -21.9% (inactive) | -0.87% (inactive) | -29.7% (inactive) | 104% (inactive) | -0.09 (inactive) | 0% (inactive) | 0% (inactive)
4 | O=C(Cc1ccc(Br)cc1)c1ccc(O)cc1O | 58.3 | 228% (inactive) | -23.6% (inactive) | 97.7% (inactive) | -1% (inactive) | -3.21% (inactive) | -2.59% (inactive) | 1.13% (inactive) | 105% (inactive) | 0.09 (inactive) | 2% (inactive) | 12.3% (inactive)
5 | CC(C)CC(=O)N(Cc1ccc(F)cc1)C1CCS(=O)(=O)C1 (stereo not given) | 61.8 | 204% (inactive) | 0.25% (inactive) | 114% (inactive) | 2% (inactive) | 22.9% (inactive) | 1.93% (inactive) | 3.28% (inactive) | 102% (inactive) | 0.91 (active) | 19% (inactive) | -8.96% (inactive)
6 | Oc1ccc(Oc2ncc(Cl)cc2Cl)cc1 | 61.9 | 223% (inactive) | -3.67% (inactive) | 73.7% (inactive) | 2% (inactive) | -11% (inactive) | -4.55% (inactive) | 8.39% (inactive) | 107% (inactive) | 0.12 (inactive) | 6% (inactive) | -12.9% (inactive)
7 | COc1ccc(/C=C\C(=O)c2c(O)ccc3c(C)cc(=O)oc23)cc1OC | 60.8 | 182% (inactive) | 14.2% (inactive) | 94.3% (inactive) | 1% (inactive) | 16.8% (inactive) | 60.6% (active) | -0.16% (inactive) | 106% (inactive) | 0.29 (inactive) | -4% (inactive) | -1.05% (inactive)
8 | COc1cc2c(cc1O)CC[C@@H]1[C@@H]2CC[C@]2(C)[C@@H](O)CC[C@@H]12 | 58.8 | 139% (inactive) | 44.9% (inactive) | 112% (inactive) | -7% (inactive) | -10.9% (inactive) | -5.34% (inactive) | -4.33% (inactive) | 106% (inactive) | 0.04 (inactive) | -1% (inactive) | -9.91% (inactive)
9 | CCC(=O)Oc1ccc(/C(CC)=C(\CC)c2ccc(OC(=O)CC)cc2)cc1 | 67.2 | 174% (inactive) | 19.1% (inactive) | 94.7% (inactive) | 3% (inactive) | -5.73% (inactive) | -4.91% (inactive) | 2.77% (inactive) | 84.1% (inactive) | -0.02 (inactive) | 11% (inactive) | -4.09% (inactive)
10 | COc1cccc(OC2OC3COC(C)(C)OC3C(O)C2NC(C)=O)c1 (stereo not given) | 63.6 | 203% (inactive) | 5.61% (inactive) | 97.8% (inactive) | 2% (inactive) | 2.82% (inactive) | 2.96% (inactive) | 6.08% (inactive) | 103% (inactive) | 0.1 (inactive) | 30% (inactive) | -11.9% (inactive)
11 | Cc1cccc(C2=N/C(=C\c3cccnc3)C(=O)O2)c1 | 63.6 | 179% (inactive) | 5.03% (inactive) | 98.1% (inactive) | 2% (inactive) | 13.3% (inactive) | -1.05% (inactive) | -1.71% (inactive) | 104% (inactive) | 0.12 (inactive) | 3% (inactive) | 103% (active)
12 | OCC1(CCOc2ccccc2)CCN(CCCn2cccn2)CC1 | 62.6 | 287% (inactive) | 11.9% (inactive) | 86.7% (inactive) | 0% (inactive) | 22.2% (inactive) | -9.04% (inactive) | 3.24% (inactive) | 101% (inactive) | -0.39 (inactive) | 4% (inactive) | 7.2% (inactive)
13 | CC(C)(C)c1ccc(C(O)CCCN2CCC(C(O)(c3ccccc3)c3ccccc3)CC2)cc1 (stereo not given) | 64.6 | 199% (inactive) | 38.9% (inactive) | 54.7% (active) | -1% (inactive) | 74.7% (active) | 2.19% (inactive) | 16.5% (active) | 112% (inactive) | 0.59 (active) | 10% (inactive) | 0.92% (inactive)
14 | CCN(Cc1cnn(C)c1)Cc1nc(C(c2ccccc2)c2ccccc2)no1 | 61.8 | 168% (inactive) | 7.4% (inactive) | 120% (inactive) | -5% (inactive) | -21.6% (inactive) | -13.6% (inactive) | -8.11% (inactive) | 98.8% (inactive) | -0.04 (inactive) | 1% (inactive) | 16.7% (inactive)
15 | COc1ccc(N2C(=O)C3CCCN3C2=O)cc1 (stereo not given) | 61.6 | 146% (inactive) | -1.79% (inactive) | 98.7% (inactive) | -1% (inactive) | 7.47% (inactive) | 9.15% (inactive) | 1.78% (inactive) | 102% (inactive) | 0.12 (inactive) | 7% (inactive) | 2.4% (inactive)
16 | O=C(CCCC(=O)OCC1CCCO1)OCC1CCCO1 (stereo not given) | 65.5 | 131% (inactive) | 4.52% (inactive) | 93.2% (inactive) | -3% (inactive) | 2.91% (inactive) | -6.03% (inactive) | 2.81% (inactive) | 99.4% (inactive) | -0.02 (inactive) | 15% (inactive) | 2.46% (inactive)
17 | COc1cccc(OC)c1C(=O)Nc1nc2ccc([N+](=O)[O-])cc2s1 | 60.8 | 91.9% (inactive) | -14.5% (inactive) | 101% (inactive) | -2% (inactive) | 4.56% (inactive) | 10.3% (inactive) | 1.22% (inactive) | 101% (inactive) | 0.005 (inactive) | 8% (inactive) | -3.11% (inactive)
18 | CCCC(=O)O[C@]1(C(=O)CO)CC[C@H]2[C@@H]3CCC4=CC(=O)CC[C@]4(C)[C@H]3[C@@H](O)C[C@@]21C | 56.4 | 901% (inactive) | -8.75% (inactive) | 105% (inactive) | -3% (inactive) | -0.28% (inactive) | 14.7% (inactive) | -3.44% (inactive) | 99.7% (inactive) | -0.2 (inactive) | 1% (inactive) | -3.67% (inactive)
19 | COc1cccc(N2CC34C=CC(O3)C(C(=O)O)C4C2=O)c1 (stereo not given) | 60.2 | 168% (inactive) | -19.5% (inactive) | 97.6% (inactive) | 0% (inactive) | -21.5% (inactive) | 28.1% (inactive) | -2.62% (inactive) | 102% (inactive) | 0.08 (inactive) | 3% (inactive) | 44% (inactive)
20 | O=C(/C=C/c1ccccc1)/C=C/c1ccccc1 | 69.3 | 434% (inactive) | 21.4% (inactive) | 105% (inactive) | 2% (inactive) | 48.5% (active) | -3.48% (inactive) | 0.62% (inactive) | 96.6% (inactive) | -0.17 (inactive) | 2% (inactive) | -16.8% (inactive)
21 | C[C@H](NC(=O)OC(C)(C)C)C(=O)NCC1CCC(C(=O)O)CC1 (stereo not given in full) | 58 | 166% (inactive) | 5.03% (inactive) | 95.3% (inactive) | 6% (inactive) | -13.5% (inactive) | -1.54% (inactive) | 1.21% (inactive) | 99.5% (inactive) | -0.06 (inactive) | 6% (inactive) | 0.8% (inactive)
22 | COc1ccc(CC(=O)N2CC3(C)CC2CC(C)(C)C3)cc1OC (stereo not given) | 64.1 | 255% (inactive) | -5.89% (inactive) | 91.8% (inactive) | 1% (inactive) | -7.91% (inactive) | -2.57% (inactive) | 1.81% (inactive) | 102% (inactive) | 0.44 (active) | 3% (inactive) | 5.6% (inactive)
23 | COc1ccc(-c2cc(=O)oc3c(C)c(O)c(CN(C)C)cc23)cc1 | 66 | 183% (inactive) | 9.63% (inactive) | 96.8% (inactive) | 1% (inactive) | -14.6% (inactive) | 2.69% (inactive) | 5.58% (inactive) | 98.3% (inactive) | 0.42 (inactive) | 0% (inactive) | 2.74% (inactive)
24 | CCN(CC)C(=S)SSC(=S)N(CC)CC | 59.7 | 164% (inactive) | 27.8% (inactive) | 109% (inactive) | 4% (inactive) | 14.2% (inactive) | 3.89% (inactive) | -29.5% (inactive) | 100% (inactive) | -0.13 (inactive) | 4% (inactive) | -0.06% (inactive)
25 | O=c1cc(Cn2ccnc2)c2cc3c(cc2o1)CCC3 | 57.6 | 143% (inactive) | -11.3% (inactive) | 99.2% (inactive) | -2% (inactive) | -7.31% (inactive) | 8.12% (inactive) | -1.72% (inactive) | 105% (inactive) | 0.08 (inactive) | 2% (inactive) | 48.8% (inactive)
